Laboratory results from ChEMBL document CHEMBL4513216, “Probing the Open Global Health Chemical Diversity Library for Multistage-Active Starting Points for Next-Generation Antimalarials” (ACS Infect Dis, 2020).
Out of some 69,000 compounds screened, about 8,600 (12%) showed an effect of 50% or more. The full list was thinned out, with strong results kept by preference.

test system: Plasmodium berghei; assay: Screen against P. berghei liver stage (PbLuc), transformed with Luciferase, at 10uM; format: functional, HepG2; conditions: tested at 10 uM

Structure (SMILES)	INHIBITION [%]
COc1nn(C)cc1C(=O)NCC1(O)CCOCC1	15.7
O=C(N1CCC(Nc2cccnn2)CC1)C1(c2ccc(F)cc2)CC1	30.2
COc1cc([C@@H]2N[C@H](c3nccs3)Cc3ccsc32)cc(OC)c1OC	47.2
O=C(c1cccs1)N1CC[C@@H]2[C@H]1CCC(=O)N2c1ccccc1	40.3
CCOCCCNCc1cc(O)c2cc(C)ccc2n1	0.672
CN(Cc1cccnc1)C1CC2(CCN(C(=O)c3cscn3)CC2)C1	-18.5
Cc1cc(CN2CCOC(CN(C)c3cccnn3)C2)no1 (stereo unspecified)	26.9
O=C(NCCCn1ccnc1)C1CCC(=O)N1Cc1cccs1 (stereo unspecified)	13.9
COC(=O)c1cccc(S(=O)(=O)NCc2cccnc2N(C)C)c1	13.3
Cc1ccc(N2CCCC(NCc3sccc3C)C2)nn1 (stereo unspecified)	36.1
O=C(NC1CC1)C1CCc2nnc(-c3cccnc3)n21 (stereo unspecified)	47.4
CCC(CO)N(Cc1cccnc1)C(=O)c1ccoc1C (stereo unspecified)	3.13
COCCC1(C(=O)O)CCN(c2cc(C)c3ccccc3n2)CC1	62.8
CNc1cc(N2CCCC2CNCc2cnc(C)cn2)ncn1 (stereo unspecified)	7.7
CN1CC(C(=O)NCc2cccnc2-n2cccn2)CC1=O (stereo unspecified)	-37.7
N#CC1(NC(=O)c2ccc(F)c(Br)c2)CCSC1 (stereo unspecified)	51.8
CC(C)(C)CC(=O)NCC1CCCS1 (stereo unspecified)	43.4
CC(C)n1nnc2c(sc3nc(N4CCOCC4)c4c(c32)CCC4)c1=O	28.6
COCCN1CC2(CCN(C(=O)c3ccno3)CC2)c2ccccc21	-14.7
CCC[C@H]1CN(S(=O)(=O)c2cc(C)ccc2C)C[C@@H]1N	57.2
CCc1nnc2n1CCN(C(=O)Cc1nc(-c3ccco3)oc1C)C2	-17.6
COCCN(C)C[C@@H]1CN(c2nc(C)cc(C)n2)C[C@@H]1CO	32.2

Structure (SMILES)	INHIBITION [%]
COCCC(=O)N1CCOCC(Cc2ccc3c(ccn3C)c2)C1 (stereo unspecified)	17.475
CC(=O)N1CCO[C@@H]2CN(C(=O)c3ccc4ncccc4c3)CC[C@@H]2C1	49.1
CN(C)C[C@@H]1CCC[C@@H]2CN(c3nccc(C(F)(F)F)n3)C[C@@H]21	-3.58
COc1cc(OC)cc(-c2cc(N)on2)c1	12.8
CC(C)CC(=O)N1CCCC1c1ccsc1 (stereo unspecified)	-8.66
CC(C)CNC(=O)C1=NOC2(CCN(Cc3cccc(C#N)c3)C2)C1 (stereo unspecified)	20.6
CN(Cc1nncn1-c1cccc(C(F)(F)F)c1)S(C)(=O)=O	-19.1
COc1ccc(CN2C[C@H]3CN(Cc4ccncc4)C(=O)[C@H]3C2)cc1	22.3
Cc1cc(C)nc(N2CCOC(c3cc(CCO)[nH]n3)C2)n1 (stereo unspecified)	2.99
O=C(COCC(F)(F)C(F)F)N1CCC(c2ncc[nH]2)CC1	40.6
CN(Cc1cc(Br)cn1C)C(=O)c1ccsc1	-82.2
Cc1noc(C)c1CN1CCC2(CC1)CC(Oc1cccnc1)CO2 (stereo unspecified)	21.6
CC(C)C1COC2(CCN(Cc3ccco3)CC2)C1 (stereo unspecified)	-2.35
CCC(CC)NC(=O)c1ccc2nnc(C3CCN(S(C)(=O)=O)C3)n2c1 (stereo unspecified)	-1.26
c1cnc(N2CCO[C@H]3[C@H](OCC4CCOCC4)CC[C@@H]32)nc1	21.6
Cn1cncc1CN1CCC2(CC1)COCCN(S(C)(=O)=O)C2	4.68
O=C(Nc1ccncc1)NC1CCN(c2ccccc2Cl)C1=O (stereo unspecified)	50.8
c1coc(CN2CCC3(CC2)COC(COCC2CC2)C3)c1 (stereo unspecified)	-28.2
CC(C)(C)c1cnc(CN2CCC(CO)CC2)o1	39.7
Nc1nc(CNc2nccc(CCC(F)(F)F)n2)cs1	32.7
N#Cc1c(C2CC2)cc(-c2ccc(F)c(F)c2)nc1N	-42.8
Cn1ccnc1Sc1ccc(S(N)(=O)=O)cn1	7.92

Structure (SMILES)	INHIBITION [%]
c1cncc(COCc2n[nH]c3c2CN(Cc2ccco2)C3)c1	61.9
CCOCC1c2c(ncn2C)CCN1C(=O)c1cscn1 (stereo unspecified)	60.2
CC(=O)N1CC(=O)N(c2ccsc2)CC12CCN(Cc1ccccn1)C2 (stereo unspecified)	-2.17
Cc1ccc2c(cnn2CCC(=O)NCc2csc(C)n2)c1	23.6
CC(=O)N1CCC(c2nn(C)c(=O)n2-c2ccccc2)CC1	35.2
Cn1cc(-c2nc(CN3CCOC(Cn4cncn4)C3)cs2)cn1 (stereo unspecified)	26.5
CC(C)(C)n1cc(NC(=O)C2CN(Cc3ccccc3)CCO2)cn1 (stereo unspecified)	-43.3
CC(=O)N1N=C(c2cccs2)OC1C(=O)Nc1ccc(C)cc1 (stereo unspecified)	-25.1
COC[C@H]1CCC[C@]12CN(C(=O)NCc1ccccc1)CCO2	-1.58
Cn1cnnc1SCC(=O)N1C[C@@H]2CC[C@H]1CN(Cc1cccnc1)C2	6.28
COc1ccc(CN(Cc2cccnc2)CC2CCCO2)c(OC)c1 (stereo unspecified)	22.2
CCOc1ccccc1OCCN(C)Cc1nccn1C	20.5
O=C(C1CC1)N1CCCN(c2ncnc3c2CCNCC3)CC1	-20.6
Cc1cc(C(=O)NC(C)Cc2ccccc2Cl)n(C)n1 (stereo unspecified)	-39.3
N#Cc1ccc(NC2CCN(c3ncccn3)CC2)cc1C(F)(F)F	68.2
O=c1c(=CS(=O)(=O)Nc2ccc(Br)cc2)[nH]c(=O)n2cccc12	67.3
CC(C)c1nc(-c2ccc(=O)[nH]n2)n(-c2ccc3c(c2)OCO3)n1	25.5
CCc1nn(C)c2[nH]nc(NC(=O)c3cccnc3OCC(C)C)c12	47.4
CCc1nsc(N2CCN(CC(=O)NCc3cccnc3)CC2)n1	78.1
O=C(CCNc1ncccn1)Nc1cc(C(F)(F)F)c[nH]c1=O	-1.7
Cc1cccc(CN2CCn3cc(Cn4cccn4)nc3C2)n1	-46.9
CN(C)C(=O)CN1CCCCC1c1nc(N)ncc1-c1cccc(F)c1 (stereo unspecified)	39.8

Structure (SMILES)	INHIBITION [%]
COc1c(C2CCCN2Cc2nc(-c3ccco3)no2)c(C)nn1C (stereo unspecified)	-21.8
CN1CCC(N(Cc2ccco2)S(=O)(=O)c2ccc(Br)cc2Cl)CC1	61.2
CC(=O)Nc1cccc(-c2ccccc2CCN)c1	71.3
CN(C)S(=O)(=O)N1CCC(c2n[nH]cc2-c2ccnc(N)c2)C1 (stereo unspecified)	-9.215
Cc1ccc2c(n1)N(CC1CC1)CCN(C(=O)NC1CC1)C2	30.3
Cc1ccc(N(CCC#N)C(=O)CN2CCCC2c2cccs2)cc1 (stereo unspecified)	-3.48
CCN1CCN(c2ccc(CNC(=O)c3cc(C)on3)cn2)CC1	25.6
COCCN1C(=O)CC(c2cccnc2)C12CCN(C)CC2 (stereo unspecified)	27.6
COc1ccc(C(=O)NCc2cc(N3CCOCC3)ncn2)o1	8.11
Cc1cnn(C2CCCN(C(=O)c3cc(Cl)c4c(c3)OCO4)C2)c1 (stereo unspecified)	37.9
COCCn1cncc1CN1CCCC(C)(c2ccccc2)C1 (stereo unspecified)	30.1
CCc1nc(C2CCCN2CCCc2nc3ccccc3o2)no1 (stereo unspecified)	62.6
CC(C)NC(=O)c1cnc(Sc2nccn2C)c(Cl)c1	62.8
O=C(C1CC1)N1CCN2C[C@H](c3ccccc3)[C@@H](CO)[C@H]2C1	51
CN(C)CCN1C(=O)CCC12CCN(C(=O)c1cccnc1)CC2	13.2
COCC1(CNc2cc(C(C)C)nc(N)n2)CC1	41.2
COCCN(Cc1cccs1)C(=O)c1ccc(=O)n(C)c1	-7.66
Cc1ncccc1C(=O)Nc1cccc(Cn2ccccc2=O)c1	38.5
CN1CCC2(Cc3ccccc3CN(C(=O)c3ccc(Cl)cc3)C2)C1 (stereo unspecified)	-17.2
CCN(CC)Cc1nc(Cc2cccc(C(F)(F)F)c2)no1	26.7
O=C(Cn1cccn1)Nc1ccc(N2CCCCC2)cc1	50.2
O=C(c1cccs1)N1CCC2(CC1)CN(c1cncnc1)C(=O)CO2	48.6

Structure (SMILES)	INHIBITION [%]
CC(C#N)CSc1ccccc1NCC(=O)NC1CCCCC1 (stereo unspecified)	54.4
CNc1nc(CNC(=O)Nc2ccccc2C(F)(F)F)cs1	19.4
COc1ccc(Cn2ccnc2)cc1F	-20.7
O=C(NCc1ccc(C(=O)N2CCCC2)cc1)c1cn2c(n1)CNCC2	16.1
CCC(C)NC(=O)c1cncc(Br)c1 (stereo unspecified)	-76.5
O=C(NC[C@H]1C[C@@H]2CN(C(=O)c3ccno3)C[C@@H]2O1)C1CCC1	70.4
CCOC(=O)CNC(=O)c1cc2n(n1)CCCO2	-0.996
CCOCCNC(=O)c1cnc(Sc2nccn2C)c(Cl)c1	50.8
CCc1ccc2c(C3CN(CC4CCC4)C3)ncn2c1	27.5
CCOC(=O)C1CCN(C(=O)CN2CCCC2Cc2ccccc2)CC1 (stereo unspecified)	-4.93
Cc1nnc(CSCc2ccc(OCC(F)(F)F)nc2)o1	56
Cc1nc(C)n(C2CCCN(C(=O)CCc3cn(C)nc3C)C2)n1 (stereo unspecified)	21.5
Cc1cc(C)cc(N(CCC#N)C(=O)CN2CCCC2c2cccs2)c1 (stereo unspecified)	6.54
CCOc1ccc(C2CCCN2Cc2nnnn2C2CC2)cc1 (stereo unspecified)	48.2
Cc1ccnc(OC[C@]23COC[C@H]2CN(C(=O)c2cnccn2)C3)n1	32.2
CCOc1ncnc2c1CCN(Cc1csc(C)n1)CC2	1.94
COc1ccc2cc(CN(C)CCc3cn[nH]c3)c(=O)[nH]c2c1	36.5
CC(C)(C)c1cn(C2CCN(C(=O)c3cncnc3)CC2)nn1	54.4
